Data on 14 molecules can be found in ChEMBL document CHEMBL4513146, “CO-ADD screening of Karazin Kharkiv National University (Ukraine) compounds”.

Results with a measured potency or affinity are listed apart.

The assay deals with Klebsiella pneumoniae. Particulars: Concentration 32 ug.mL-1;; ASSAY_TEST Inhibition of Bacterial Growth; detection method Absorption (OD600); MEDIA CAMHB; plate type 384well; NBS; CORNING #3640; time 18 hr.
The Inhibition is the relative decrease from the control value, in per cent. Regarding `COc1ccc(NC(=O)Cn2nc3ccc(SCc4ccc(Cl)cc4)nn3c2=O)cc1OC`, the Inhibition was -4.29%.

Turning to `CC(C)c1nnc2c(SCC(=O)Nc3ccccc3F)nc3ccccc3n12`, the Inhibition amounted to 10.81%.

For the molecule `Cc1ccc(Cn2c(=O)c3ccccc3n3c(=O)n(CC(=O)Nc4ccc5c(c4)OCCO5)nc23)cc1`, the Inhibition stood at 10.7%.

As to `Cc1ccc(N(Cc2cccc(C)c2)S(=O)(=O)c2cccn3c(C)nnc23)cc1`, the Inhibition is recorded as 5.17%.

In the case of `O=C(Cn1nc2c(Sc3cccc(F)c3)nccn2c1=O)Nc1cccc(C(F)(F)F)c1`, the Inhibition amounted to 14.77%.

For `Cc1ccc(-c2nc(CSc3nc4ccccc4n4c(C(C)C)nnc34)c(C)o2)cc1`, the Inhibition is 3.51%.

For the molecule `CCOc1ccc(-n2ccn3c(SCc4cccc(C(F)(F)F)c4)nnc3c2=O)cc1`, the Inhibition was 0.24%.

Turning to `C=Cc1ccc(Cn2nc3c(=O)n(-c4cccc(Cl)c4C)ccn3c2=O)cc1`, the Inhibition is -0.98%.

Regarding `O=C(Cn1nc2ccc(C(=O)NCc3ccccc3)cn2c1=O)Nc1ccc(Br)cc1`, the Inhibition is on record as -0.54%.

In the case of `COC(=O)c1cccc(NC(=O)Cn2nc3ccc(-c4ccccc4)nn3c2=O)c1`, the Inhibition is -4.82%.

In the case of `COc1ccc2[nH]cc(C(=O)CSc3nnc4c(=O)n(-c5cccc(Cl)c5C)ccn34)c2c1`, the Inhibition worked out at 5.78%.

With `COc1ccc(-c2cc3c4nnc(SCC(=O)NCc5ccc(C)cc5)n4ccn3n2)cc1`, the Inhibition is on record as 7.85%.

`Cc1ccc(-c2ccc3nn(Cc4nc(-c5ccc(Cl)cc5)no4)c(=O)n3n2)cc1C`: the Inhibition stood at 7.1%.

As to `Cc1nnc2ccc(S(=O)(=O)N(Cc3cccc(F)c3)c3cccc(Cl)c3)cn12`, the Inhibition is listed as -2.92%.
